Assay outcomes deposited in PubChem BioAssay by National Center for Advancing Translational Sciences (NCATS).
Hits are enriched below; roughly 7.5% of the tested compounds scored in any of these assays.
RORgamma inh: ROR gamma (mouse) transcription inhibition. P51450. Drosophila S2 Gal4-RORgamma UAS-luciferase reporter, 20 h. Potency, µM (series often up to 53.6 µM), most hits filed as inhibitors. 310,000 tested, 5.4% active. AID 2551; further: nearly all actives have a fitted effect of over 60% in size
Target sequence (P51450 whole entry, looked up, the tested form may be a part): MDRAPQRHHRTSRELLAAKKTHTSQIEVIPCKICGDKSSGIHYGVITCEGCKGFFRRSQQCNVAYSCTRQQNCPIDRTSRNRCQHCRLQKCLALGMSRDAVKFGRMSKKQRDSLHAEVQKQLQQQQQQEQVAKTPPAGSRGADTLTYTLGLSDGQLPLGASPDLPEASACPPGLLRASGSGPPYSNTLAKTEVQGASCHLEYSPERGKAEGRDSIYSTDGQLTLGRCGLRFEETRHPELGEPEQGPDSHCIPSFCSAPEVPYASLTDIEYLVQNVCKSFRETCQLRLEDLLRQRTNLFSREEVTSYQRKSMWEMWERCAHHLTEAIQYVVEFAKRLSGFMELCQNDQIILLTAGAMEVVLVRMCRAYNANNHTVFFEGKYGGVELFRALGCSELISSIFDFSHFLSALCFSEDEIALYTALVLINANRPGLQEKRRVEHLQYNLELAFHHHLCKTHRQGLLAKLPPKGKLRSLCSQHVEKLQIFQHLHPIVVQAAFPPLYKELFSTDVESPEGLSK
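Luciferase reporter read in Schneider cells carrying Gal4-RORγ (mouse) and UAS-Photinus luciferase; cells given compound 1 h before 700 uM copper sulfate induction, then incubated 20 h at ambient temperature.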
TSHR antag: human thyrotropin receptor antagonism; P16473; AID 504810; activity change, negative = inhibition, % at 11.5 µM; TSHR-expressing cells, TSH-stimulated cAMP HTRF, 2 h; active compounds read low; 330,000 tested, 0.2% active;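 active means activity change below a set negative limit, meaning inhibition stronger than a set level, cut at about -70% in these data; inconclusive means activity change between two set negative limits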
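Competitive HTRF cAMP read-out (cryptate anti-cAMP antibody, cAMP-d2; 30 min, room temperature) in freshly harvested TSHR cells. Compounds added before TSH at EC80 (4nM final), followed by 2 hours' incubation at 37 deg C.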
ELG1 DNA repair: blocks ELG1-dependent DNA repair in HEK293T cells. HEK293T ELG1-luciferase reporter, luminescence, 16 h; DNA damage induced by 5-fluorouridine. Potency, µM (titrated, usually from 46.1 µM), actives largely listed as inhibitors. 330,000 tested, 2.3% active; further: nearly all actives have a fitted effect of over 55% in size
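Cells (2,000 per well) received 5-fluorouridine plus test compound or DMSO and were incubated 16 hr at 37 °C, 5% CO2. Luciferase activity was read by luminescence 30 min after ONE-Glo addition; signal suppression marked inhibition of damage-induced ELG1 function.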
Gal4-VP16 FLuc: Gal4-VP16 reporter inhibition counter-screen; Drosophila S2 Gal4-VP16 UAS-luciferase, luminescence, 20 h; Potency, µM (top dose mostly 53.6 µM), most hits filed as inhibitors; 310,000 tested, 3.5% active; AID 2546;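 further: Gal4-VP16 expression switched on by copper sulfate through the metallothionein promoter; nearly all actives have a fitted effect of over 50% in size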
B2AR arrestin: agonists driving beta-arrestin recruitment to human beta2-adrenergic receptor | beta-arrestin recruitment to beta2AR, cell-based reporter | Potency, µM (series often up to 46.1 µM), actives largely listed as activators | 330,000 tested, 0.02% active | AID 492947; further: nearly all actives have a fitted effect of over 65% in size
Of the large screens only hits and unclear results are named; the others gave an inactive call. Unless noted, the call rests on the fitted dose curve; in most records, active means well fitted curve in the direction sought with a large enough effect; inconclusive means small, poorly fitted or top-dose-only effect, or another doubt; inactive means no such curve, though single readings can be large; an effect the other way counts as inactive or inconclusive.

Cc1ccc(C(=O)CCS(=O)(=O)c2ccc(F)cc2)cc1	RORgamma inh 3.16µM, Gal4-VP16 FLuc 3.55µM
COC(=O)c1cc(NC(=O)c2cc(-c3ccc(OC)cc3)oc2C(F)(F)F)ccc1N1CCOCC1	ELG1 DNA repair 23.1µM, Gal4-VP16 FLuc inconclusive
NC(=S)N/N=C/c1c[nH]c2ccccc12	RORgamma inh 2.51µM, Gal4-VP16 FLuc inconclusive
O=C(NC1CCCC1)c1cnn2c(C(F)(F)F)cc(-c3ccc4c(c3)OCO4)nc12	ELG1 DNA repair 4.1µM
CC(SCc1ccc(C(=O)O)o1)c1ccc(C(=O)O)o1 (stereo not given)	none
CCNc1nc2c(c(=O)n(C)c(=O)n2C)n1Cc1ccc(Cl)cc1	RORgamma inh inconclusive, Gal4-VP16 FLuc 4.47µM
CCOCCCNC(=O)c1cn(CC)c2ccc(S(=O)(=O)N3CCCC3)cc2c1=O	none
Cn1cccc1/C=C1\SC(=Nc2cccc(O)c2)NC1=O	RORgamma inh 3.16µM, ELG1 DNA repair inconclusive, Gal4-VP16 FLuc inconclusive
COc1ccc(/C=C/C(=O)OCCCN(C)C)cc1	none
CCn1c(CCNC(=O)c2ccc(C)cc2)n[nH]c1=S	none
CCN(CC)c1ccc(/C=C2/SC(=O)N(C(C)C)C2=O)o1	RORgamma inh 5µM, ELG1 DNA repair inconclusive, Gal4-VP16 FLuc 2.8µM
CCN(CC(=O)Nc1ccc2c(c1)OC(F)(F)O2)Cc1nc2ccccc2c(=O)[nH]1	RORgamma inh 10µM, Gal4-VP16 FLuc inconclusive
CNC(=O)c1cc(S(=O)(=O)N2CC(C)OC(C)C2)ccc1N1CCCCC1 (stereo not given)	none (no result: RORgamma inh, Gal4-VP16 FLuc)
Cc1cccc(NC(=O)c2nc[nH]c2C(=O)N[C@@H](CC(C)C)C(=O)OCc2ccccc2)c1	RORgamma inh 3.55µM, Gal4-VP16 FLuc 10µM
COc1ccc(N=C(NN)c2ccc3ccccc3n2)cc1	RORgamma inh 10µM, ELG1 DNA repair inconclusive, Gal4-VP16 FLuc inconclusive
CCC(=O)N1CCc2cc(OC)c(OC)cc2C1COc1ccccc1OC (stereo not given)	ELG1 DNA repair inconclusive
O=[N+]([O-])c1ccc(OCCO)c(P(=O)(c2ccccc2)c2ccccc2)c1	none
CCOC(=O)N1CCN(C(=O)c2ccc3c(c2)NC(=O)/C(=C\c2ccc(OC)c(OC)c2)S3)CC1	TSHR antag -133, ELG1 DNA repair inconclusive
O=C(CCc1ccccc1)N[C@@H]1c2ccccc2CC[C@H]1OCc1ccccc1	ELG1 DNA repair inconclusive (no result: RORgamma inh, Gal4-VP16 FLuc)
O=[N+]([O-])c1ccc(N2CCN(c3ccc([N+](=O)[O-])cc3CO)CC2)c(CO)c1	RORgamma inh inconclusive, ELG1 DNA repair inconclusive, Gal4-VP16 FLuc 6.31µM
Cn1cccc1/C=C1\SC(=Nc2ccccc2)NC1=O	ELG1 DNA repair inconclusive
COc1ccc(/C=C2\SC(=NCc3ccccc3)N(Cc3ccccc3)C2=O)cc1OC	ELG1 DNA repair 13µM
Cc1[nH]n(-c2ccccc2)c(=S)c1C=Nc1ccc([N+](=O)[O-])cc1	RORgamma inh 3.2µM, Gal4-VP16 FLuc 7.1µM
C(=N\Nc1nc2ccccc2[nH]1)/c1cccc2nccnc12	RORgamma inh 1µM, ELG1 DNA repair inconclusive, Gal4-VP16 FLuc 5.6µM
CNC1C(O)C(OC2C(NC(=O)C(O)CN)CC(N)C(OC3OC(CN)C(O)C(O)C3O)C2O)OCC1(C)O (stereo not given)	none (no result: TSHR antag, ELG1 DNA repair, B2AR arrestin)
COc1ccc(N2CCN(CC(O)c3c[nH]c4ccc(OC)cc34)CC2C)cc1 (stereo not given)	ELG1 DNA repair 23.1µM, Gal4-VP16 FLuc inconclusive
CC1=CC(C)(C)Nc2ccc(OC(=O)c3ccco3)cc21	RORgamma inh 2.8µM, ELG1 DNA repair inconclusive, Gal4-VP16 FLuc 5.6µM
O=C(c1ccncc1)N1CCC2(CC1)CCN(c1ccccc1)CC2	none (no result: TSHR antag, ELG1 DNA repair, B2AR arrestin)
Cc1cc(C)n(-c2nnc(C)c(=O)[nH]2)n1	RORgamma inh 15.8µM
CCOc1cc(/C=C/C(=O)c2ccc(OC)c(CN3CCOCC3)c2)cc(Br)c1O	RORgamma inh inconclusive, ELG1 DNA repair 18.3µM
COc1ccc(NC(=O)c2nc[nH]c2C(=O)N2CCN(c3ccccc3)CC2)cc1	RORgamma inh 5.6µM, Gal4-VP16 FLuc 11µM
COC1(C#CC2C=CC(OC(C)=O)C(COC(C)=O)O2)CCCCC1 (stereo not given)	none (no result: TSHR antag, ELG1 DNA repair, B2AR arrestin)
CC1CCN(CCCNC(=O)CN2C(=O)CSc3ccc(S(=O)(=O)N4CCOCC4)cc32)CC1	TSHR antag -89
NS(=O)(=O)c1ccc(NC(=S)Nc2nn(Cc3ccc(Cl)cc3Cl)cc2Cl)cc1	RORgamma inh 6.3µM, ELG1 DNA repair inconclusive, Gal4-VP16 FLuc 6.3µM
CCCN(CC(=O)Nc1ccccc1C)C(=O)C1CCN(c2ncnc3sc(C)c(C)c23)CC1	ELG1 DNA repair 9.2µM (no result: RORgamma inh, Gal4-VP16 FLuc)
CN1CCc2c(OCc3ccc(F)cc3)cccc2C1=O	none
CCCn1nnc(NC(=S)NC(=O)c2ccc(-c3ccc(Br)cc3)o2)n1	RORgamma inh 0.79µM, Gal4-VP16 FLuc 2.5µM
CCN(C(=O)COC(=O)/C(=C/c1ccccc1)n1nnnc1C)C1CCCCC1	ELG1 DNA repair inconclusive (no result: RORgamma inh, Gal4-VP16 FLuc)
Cc1cc(NC(=O)C2CCCC2)nc2c1c(=O)oc1ccccc12	ELG1 DNA repair 20.6µM
C#CCOCCOCCOCCNc1nc(N2CCN(C(=O)CCCCCCCCCCNC(=O)[C@@H](CCC(=O)O)n3cc(CCCCCN)nn3)CC2)nc(N2CCN(C(=O)CCCCCCCCCCNC(=O)[C@H](CCCCN)n3cc(C[C@@H](C)CC)nn3)CC2)n1	ELG1 DNA repair 3.2µM (no result: RORgamma inh, Gal4-VP16 FLuc)
C/C(CCN1CCCc2nc(C)c(C)cc21)=N\O[C@@H](C)c1cn([C@@H]2COC[C@@H]2O)nn1	none (no result: TSHR antag, ELG1 DNA repair, B2AR arrestin)
O=C(NNC(=S)NCc1ccc(Cl)cc1)c1ccc(Br)o1	none
O=C(CCl)c1cc2c3c(c1)CC(=O)N3CCC2	RORgamma inh 2µM, ELG1 DNA repair inconclusive, Gal4-VP16 FLuc 3.5µM
c1ccc2c(Nc3nc(N4CCOCC4)c4ccccc4n3)cccc2c1	ELG1 DNA repair 23µM, Gal4-VP16 FLuc inconclusive, B2AR arrestin inconclusive
CC(C)[C@H](NS(=O)(=O)c1ccccc1)C(=O)OCn1nnc2ccccc2c1=O	ELG1 DNA repair inconclusive
CSc1nnc(NC(=O)c2nc(S(=O)(=O)Cc3ccccc3)ncc2Cl)s1	RORgamma inh 13µM, ELG1 DNA repair inconclusive, Gal4-VP16 FLuc inconclusive
O=C(O)c1ccc(/C=N/n2c(C3CCCCC3)n[nH]c2=S)cc1	none
N[C@@H](C(=O)O)c1ccc(O)c(C(=O)O)c1	none (no result: TSHR antag, ELG1 DNA repair, B2AR arrestin)
O=C(COC(=O)CCC(=O)c1ccc(F)cc1)Nc1cccc(S(=O)(=O)N2CCOCC2)c1	none
S=C1NC2(CCCC2)N=C1c1ccccc1	RORgamma inh 5µM
CC(C)[C@H]1COCCS(=O)(=O)N1Cc1ccccc1-c1cccc(Cl)c1	none (no result: RORgamma inh, Gal4-VP16 FLuc)
CC(C)(C)c1ccc(C(=O)NC(=S)NCc2cccnc2)cc1	none
